From PubChem
Shown are actives, neighbours in structure and some others; about 2.7% of the full set was active somewhere.
IP6K1 inhibitor – Primary qHTS assay for small molecule inhibitors of Inositol hexaphosphate kinase 1 (IP6K1); IP6K1 kinase, ADP-Glo luminescence, 2 h; active compounds read low; 0.81% of 140,000 active; activity change, % (series mostly up to about 58 µM); AID 1645851, 2021; in the data active means activity change below about -25%; further: on the % scale 0 is the no-effect control and ±100 the full control effect
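ADP-Glo luminescence measures ADP made by human IP6K1 during a 2 h RT reaction with ATP/IP6 (mix at 1.3 mM/130 uM); top library doses 57.5 and 19.1 uM final.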
KDM5B inhibitor – Primary screen for KDM5B Histone Demethylases FDH-coupled qHTS; KDM5B demethylase, FDH-coupled NADH fluorescence (FDH is formaldehyde dehydrogenase); 2.6% of 220,000 active; Lysine-specific demethylase 5B (Homo sapiens), Q9UGL1; Potency, µM (titrated, usually from 57.7 µM), most hits filed as inhibitors; AID 1347165, 2019; active means well fitted inhibition curve with a large enough effect; inconclusive means small, poorly fitted or top-dose-only effect; inactive means no such curve, though single readings can be large or run the other way; further: potency means the concentration at half of the fitted maximal effect; 0% is about no effect; nearly all actives have a fitted effect of over 70% in size
Target sequence (Q9UGL1 whole entry, looked up): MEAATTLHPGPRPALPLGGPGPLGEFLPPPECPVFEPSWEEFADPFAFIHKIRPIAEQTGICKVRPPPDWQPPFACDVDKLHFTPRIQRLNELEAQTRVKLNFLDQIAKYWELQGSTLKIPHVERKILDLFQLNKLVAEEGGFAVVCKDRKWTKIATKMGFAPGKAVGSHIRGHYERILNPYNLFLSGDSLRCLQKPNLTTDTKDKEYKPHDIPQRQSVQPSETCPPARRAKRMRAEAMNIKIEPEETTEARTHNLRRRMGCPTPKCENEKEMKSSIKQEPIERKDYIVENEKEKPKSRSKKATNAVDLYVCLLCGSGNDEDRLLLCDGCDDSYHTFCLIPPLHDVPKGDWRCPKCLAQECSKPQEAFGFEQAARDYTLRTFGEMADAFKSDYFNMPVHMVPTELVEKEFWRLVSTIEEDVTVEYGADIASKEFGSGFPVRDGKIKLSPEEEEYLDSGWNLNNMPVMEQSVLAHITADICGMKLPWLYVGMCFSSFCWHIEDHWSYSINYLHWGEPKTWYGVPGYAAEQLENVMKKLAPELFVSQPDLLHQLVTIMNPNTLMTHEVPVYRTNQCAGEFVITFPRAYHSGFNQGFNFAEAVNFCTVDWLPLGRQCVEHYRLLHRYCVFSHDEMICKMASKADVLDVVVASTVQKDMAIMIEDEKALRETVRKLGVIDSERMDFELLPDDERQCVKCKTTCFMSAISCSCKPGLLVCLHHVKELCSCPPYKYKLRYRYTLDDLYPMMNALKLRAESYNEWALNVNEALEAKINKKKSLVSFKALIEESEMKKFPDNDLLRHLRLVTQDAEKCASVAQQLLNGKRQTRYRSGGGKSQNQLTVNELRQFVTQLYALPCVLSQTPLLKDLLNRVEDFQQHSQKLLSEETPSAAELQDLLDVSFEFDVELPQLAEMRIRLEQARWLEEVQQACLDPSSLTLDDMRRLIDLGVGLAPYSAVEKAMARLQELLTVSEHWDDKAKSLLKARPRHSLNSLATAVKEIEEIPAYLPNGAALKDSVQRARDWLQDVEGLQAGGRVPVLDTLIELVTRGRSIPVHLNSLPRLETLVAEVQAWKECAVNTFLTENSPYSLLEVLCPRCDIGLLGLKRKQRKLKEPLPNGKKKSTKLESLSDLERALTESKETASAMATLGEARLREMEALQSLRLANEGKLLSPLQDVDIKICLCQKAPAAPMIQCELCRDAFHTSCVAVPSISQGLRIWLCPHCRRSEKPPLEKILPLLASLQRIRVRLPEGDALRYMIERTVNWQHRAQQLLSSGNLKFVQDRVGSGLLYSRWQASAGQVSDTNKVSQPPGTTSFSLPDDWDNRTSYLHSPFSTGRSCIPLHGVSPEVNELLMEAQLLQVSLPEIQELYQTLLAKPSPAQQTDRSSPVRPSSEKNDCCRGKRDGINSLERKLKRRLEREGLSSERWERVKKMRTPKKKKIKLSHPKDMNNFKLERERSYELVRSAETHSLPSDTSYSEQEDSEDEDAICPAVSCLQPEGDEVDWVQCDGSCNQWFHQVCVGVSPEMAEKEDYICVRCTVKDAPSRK
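Inhibition is measured as reduced NADH fluorescence generation from FDH coupling to formaldehyde release. Truncated KDM5BΔAP at 200 nM final acts on H3K4me3 peptide (12.5 µM in substrate mix) in pH 7.5 HEPES buffer with Tween-20, 30 min, room temperature.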
The depositor's hits bear a star.

For CN(C)C[C@@H]1CN(c2ncccn2)C[C@H]1NC(=O)c1cnco1 the results were IP6K1 inhibitor 2.1 and KDM5B inhibitor 31.6µM*.
Screening O=C(NCc1ccccn1)c1ccc(F)cc1 returned KDM5B inhibitor inactive.
Cn1ncc2c(C(=O)NCc3ccc(Cl)cc3)cc(-c3ccccc3C(F)(F)F)nc21 was read as IP6K1 inhibitor 15.7.
`O=C(NC1CCCC1)c1cc(C2CC2)nc2onc(C3CCCNC3)c12` (configuration not stated) gave IP6K1 inhibitor 3.5 and KDM5B inhibitor inconclusive.
`O=C(CCc1cc2n(n1)CCCNC2)N1CCCC(c2nnc3ccccn23)C1` (configuration not stated) gave IP6K1 inhibitor 0.7 and KDM5B inhibitor 11.2µM*.
For COc1cccc(C(=O)N[C@H]2[C@H](O)[C@H](O)C[C@@H]2c2ccc(N3CCOCC3)nc2)c1 the results were IP6K1 inhibitor -6.3 and KDM5B inhibitor 35.5µM*.
O=C(NCc1nnc2ccc(-c3ccccc3)nn12)C1CCCCC1 was read as IP6K1 inhibitor 7.6 and KDM5B inhibitor inconclusive.
For O=C1NCCCCCCN(Cc2cccc(OC(F)(F)F)c2)[C@H]2CCC[C@@H]12 the results were IP6K1 inhibitor 7.9 and KDM5B inhibitor 5.62µM*.
`Cc1noc(C)c1-c1cc2cc(C(C)C)oc2c(-c2cccnc2)n1` gave IP6K1 inhibitor -7.1 and KDM5B inhibitor 31.6µM*.
For O=C(NC1C=CS(=O)(=O)C1)c1ccc2nc(-c3ccc(F)cc3)cn2c1 (configuration not stated) the results were IP6K1 inhibitor 0.6 and KDM5B inhibitor 25.1µM*.
For C/C(=N/Nc1ccc([N+](=O)[O-])cc1)c1ccc(Cl)cc1 the results were KDM5B inhibitor inactive.
Screening CN(Cc1ccccc1)C(=O)C1(C)CCCc2cnc(N(C)C)nc21 (configuration not stated) returned IP6K1 inhibitor -3.1 and KDM5B inhibitor 31.6µM*.
For Cc1nn(-c2ccccc2)c2c1C(C)N(C1CCN(C(=O)c3ccc(Cl)cc3)CC1)C2=O (configuration not stated) the results were IP6K1 inhibitor -4.6.
Screening Cc1ccc(-c2nnc([C@H]3CCN(c4ncccn4)C3)o2)cc1 returned IP6K1 inhibitor 23.0 and KDM5B inhibitor 39.8µM*.
CCNc1c(NC(=O)Nc2ccc(OC)c(OC)c2)c(=O)oc2ccccc12 was read as KDM5B inhibitor inactive.
`CCc1ccc2oc(C(=O)Nc3ccccc3C)cc(=O)c2c1` gave KDM5B inhibitor inactive.
CC(C)C(=O)Nc1cc(-c2cccnc2)nn1-c1ccccc1 was read as IP6K1 inhibitor -8.7.
For CCC1CCCCN1C(=O)c1ccc(-c2nnc3ccc(NC(=O)C4CCC4)cn23)cc1 (configuration not stated) the results were IP6K1 inhibitor -1.1 and KDM5B inhibitor inconclusive.
Screening O=C(NCc1cccc(F)c1)c1nc2c(o1)CCN(Cc1cccc(Cl)c1)CC2 returned IP6K1 inhibitor 7.2 and KDM5B inhibitor 35.5µM*.
`CCOC(=O)[C@H]1[C@@H](O)C(=O)N(Cc2ccccc2)C12CCN(C(=O)c1cc3ccccc3s1)CC2` gave IP6K1 inhibitor 18.8.
Screening O=C(C1CCCN(c2nc3ncccc3o2)C1)N1CCCC1 (configuration not stated) returned IP6K1 inhibitor 11.0 and KDM5B inhibitor 25.1µM*.
`CN1C(=O)[C@@H]2C[C@@H](CN2Cc2ccc(OC(F)(F)F)cc2)Oc2ccccc21` gave IP6K1 inhibitor 13.5 and KDM5B inhibitor inactive.
Fc1ccc(CNC2=NCCNC23CCCCCC3)cc1 was read as KDM5B inhibitor inactive.
`CCCn1c(N2CCOCC2)nc2c1c(=O)n(C)c(=O)n2C` gave KDM5B inhibitor inactive.
Screening C[S+](=O)([O-])c1ccc(-c2nc(C(=O)NCc3ccc(F)cc3)n3ccccc23)cc1 returned IP6K1 inhibitor -15.9 and KDM5B inhibitor 89.1µM*.
Screening Cc1ccc(C)c(C(=O)Nc2ccc(-c3nc4ccccc4s3)cc2)c1 returned KDM5B inhibitor inactive.
CC(C)NC(=O)N1CCCCCC1CN1CCCC1 (configuration not stated) was read as IP6K1 inhibitor -9.1 and KDM5B inhibitor inconclusive.
`COCCNC(=O)c1ccc(-c2ncc3cnc(-c4cccc(F)c4)cn23)cc1` gave IP6K1 inhibitor -15.1 and KDM5B inhibitor 35.5µM*.
For Cc1nc(-c2cccs2)c(CC(=O)NC(C)c2cccc3ccccc23)s1 (configuration not stated) the results were KDM5B inhibitor inactive.
`O=C(c1cc(Br)cn2ccnc12)N1CCN(c2ncccn2)CC1` gave IP6K1 inhibitor -6.0 and KDM5B inhibitor inconclusive.
Screening Nc1nc(NC(=O)c2ccccc2Cl)nn1-c1ccccc1 returned KDM5B inhibitor inactive.
`COc1ccccc1-c1cccc(CN2CCC(NC(=O)c3cccnc3)CC2)c1` gave IP6K1 inhibitor 0.1.
CCCCCC1CCC(c2ccc(-c3ccccc3)cc2)=CC1=O (configuration not stated) was read as KDM5B inhibitor inactive.
For CCOc1cc(=O)n2c(c1C(=O)NCCCN1CCCc3ccccc31)CCCCC2 the results were IP6K1 inhibitor 0.2 and KDM5B inhibitor 11.2µM*.
`COCCNC(=O)c1nc(-c2c(C)cccc2C)c2ccccn12` gave IP6K1 inhibitor 8.7 and KDM5B inhibitor 35.5µM*.
Screening O=C(NC1CC1)C1CCCCN1Cc1ccc(-c2ccsc2)cc1 (configuration not stated) returned IP6K1 inhibitor 1.0.
COc1ccc(F)cc1-c1cccc(C(=O)NCCN[S+](=O)([O-])CCC(F)(F)F)c1 was read as IP6K1 inhibitor -13.9.
Screening CC(=O)c1cc(Cl)cc(Cl)c1OCc1ccccc1 returned KDM5B inhibitor inactive.
Screening COCCNC(=O)c1nc(-c2cccc(C(F)(F)F)c2)c2ccccn12 returned IP6K1 inhibitor 8.2 and KDM5B inhibitor 15.8µM*.
For CCCc1cc(=O)[nH]c(-n2nc(C)cc2NC(=O)Cc2ccccc2)n1 the results were KDM5B inhibitor inactive.
For COc1ccc(N2CC3CCC(C2)N3Cc2cccc(-c3ccc(F)cc3F)c2)cc1 the results were IP6K1 inhibitor 6.1 and KDM5B inhibitor 79.4µM*.
For COc1cccc(C(=O)NCc2nnc3c(-c4nc(C(C)C)no4)cccn23)c1 the results were IP6K1 inhibitor 0.1 and KDM5B inhibitor inconclusive.
`O=C(NCCCn1cccn1)C1CCN(C(=O)N2CC3CC(C2)[C@H]2CCCC(=O)N2C3)CC1` (some centres not stated) gave IP6K1 inhibitor 26.8 and KDM5B inhibitor inactive.
Cc1cc(NCCN2CCNC2=O)n2nc(C)cc2n1 was read as IP6K1 inhibitor 3.5 and KDM5B inhibitor 17.8µM*.
